Sampled rows, rich in hits. Any-hit rate of the full collection: about 3.5%.
FBA Mtb inh: inhibitors of M. tuberculosis fructose-bisphosphate aldolase | P9WQA3 | purified M. tuberculosis FBA, fluorescence read-out | inhibition, % at 1 µM | actives 2.3% (n = 360,000) | AID 588726; in the data active = inhibition above about 27%;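 also: 0% = vehicle and 100% = reference inhibitor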
Target sequence (P9WQA3 whole entry, looked up): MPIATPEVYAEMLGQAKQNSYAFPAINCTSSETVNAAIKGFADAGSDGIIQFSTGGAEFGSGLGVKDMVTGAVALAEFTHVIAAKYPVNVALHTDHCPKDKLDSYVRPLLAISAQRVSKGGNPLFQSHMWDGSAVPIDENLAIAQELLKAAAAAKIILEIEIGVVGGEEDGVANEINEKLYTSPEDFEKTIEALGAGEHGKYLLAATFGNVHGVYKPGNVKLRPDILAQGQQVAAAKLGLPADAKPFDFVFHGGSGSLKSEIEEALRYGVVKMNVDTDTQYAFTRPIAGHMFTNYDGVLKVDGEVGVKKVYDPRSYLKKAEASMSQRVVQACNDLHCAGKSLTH
Rv3671c inh: inhibitors of M. tuberculosis serine protease Rv3671c | AID 2606 | inhibition, % at 5.96 µM | actives 0.048% (n = 320,000); in the data active = inhibition above about 38%;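 also: extracellular domain of Rv3671c used as enzyme; 0% = enzyme with DMSO and 100% = no enzyme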
GDH-TPI inh: GDH-TPI coupled enzyme inhibition counter-screen; GDH-TPI coupled enzyme counterscreen, NADH absorbance; inhibition, % at 4.8 µM; actives 1.2% (n = 360,000); AID 588335; in the data active = inhibition above about 30%;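 also: 0% = DMSO wells and 100% = wells lacking the enzyme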
Mtb UGM inh: inhibitors of M. tuberculosis UDP-galactopyranose mutase | P9WIQ1 | purified UGM, fluorescence polarization probe displacement | inhibition, % at 10 µM | actives 0.06% (n = 320,000); in the data active = inhibition above about 10%, passing the limit was not always enough; inconclusive = no clear call, values can overlap the other calls
Mtb betalactam: beta-lactam sensitization of Mtb H37Rv. AID 434955. inhibition, % at 25 µM. M. tuberculosis H37Rv growth with meropenem, percent inhibition. actives 0.27% (n = 330,000); call rule not given here;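 also: growth measured after seven days incubation then overnight dye step; 0% = bacteria only wells and 100% = bacteria with antibiotic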
Starred values were filed as active, the others as inactive; ? = inconclusive; . = no result shown; + = active, no number.

SMILES	FBA Mtb inh	Rv3671c inh	GDH-TPI inh	Mtb UGM inh	Mtb betalactam
N#C/C(=C(/O)c1ccco1)c1nc2ccccc2s1	4	2	56*	-3	20
CCC1=NN2C(=N)/C(=C\c3cccn3-c3ccc(OC)cc3)C(=O)N=C2S1	-2	-11	9	14*	-1
Cc1ccc(S(=O)(=O)N2CCN(CC(=O)N/N=C/c3ccccc3OCC(=O)O)CC2)cc1	.	15	.	2	6
COc1ccc(-c2cn3ccccc3n2)cc1	114*	-8	12	0	-2
CCNC(=O)/C(C#N)=C/c1c(N2CC(C)OC(C)C2)nc2ccccn2c1=O (configuration not stated)	3	-2	27	1	-9
COc1ccc(C2C3=C(CC(C)(C)CC3=O)N(CCN3CCOCC3)C3=C2C(=O)CC(C)(C)C3)cc1	23	6	14	-2	-1
CCc1c(C)c2ccc(O)c(CN3CCCC3)c2oc1=O	.	.	34*	-2	6
CN1CCN(C(=O)/C(=C/c2ccc([N+](=O)[O-])cc2)NC(=O)c2ccccc2)CC1	-3	6	-1	-1	1
O=C(/C=C/c1ccccc1)NC(=S)NNC(=O)c1cccnc1	2	4	15	-1	6
CCN(CC)c1ccc(C(=O)c2ccccc2C(=O)O)c(O)c1	-6	9	42*	1	-3
CCN(CC)CCSc1nnc2c3ccccc3n(Cc3ccccc3)c2n1	-4	-11	25	-1	-5
CC1(OC(=O)c2cnc3ccccc3n2)C(=O)C=C2C=C(C3CC3)OC=C2C1=O (configuration not stated)	.	38*	.	5	1
COC(=O)C1=CC(C(=O)c2cccs2)=NN(c2ccc(OC)cc2)C1C(=O)OC (configuration not stated)	-9	0	17	21*	6
COc1cc(/C=C/c2ccc3c([N+](=O)[O-])cccc3n2)ccc1OCC(=O)O	-4	4	39*	4	99
O=C1NC(=Nc2ccccc2Cl)S/C1=C\c1cccc([N+](=O)[O-])c1O	-10	-3	36*	0	9
O=C(/C=C/c1ccc2c(c1)OCO2)Nc1nc(-c2ccccc2)cs1	3	-103	46*	-5	-12
Cc1cccc(C)c1NC(=O)C(C)NCc1cccs1 (configuration not stated)	1	.	2	.	.
CC(=O)N=c1c(C#N)cc2c(=O)n3cccc(C)c3nc2n1Cc1ccco1	+	8	9	1	-1
COc1cc(/C=N/NC(=O)c2ccc(Cn3cc([N+](=O)[O-])cn3)o2)cc(Br)c1O	-3	3	10	1	7
CCOc1ccc(/C=N/Nc2cc(C)nc(N3CCOCC3)n2)cc1	1	7	14	0	38
CC(C)(C)CN1CCN(Cc2c[nH]c3ccccc23)CC1CCO (configuration not stated)	3	.	20	7	-5
CC(C)C(=O)Nc1cccc(-c2nc3ccccc3o2)c1	8	-8	14	0	-1
Cc1cc(C)nc(N/N=C/C=C/c2ccccc2)n1	-3	1	34*	0	10
COc1cc(/C=C/c2cc(OC(C)=O)c3ccccc3n2)c(OC(C)=O)c([N+](=O)[O-])c1	-3	0	37*	1	-5
CC(C)C(=O)Nc1ccc(-c2nc3ncccc3o2)cc1	+	-9	41*	1	-3
SMILES	FBA Mtb inh	Rv3671c inh	GDH-TPI inh	Mtb UGM inh	Mtb betalactam
Cc1[nH]n(-c2ccccc2)c(=O)c1C=Nc1cccc(F)c1	-1	-15	32*	4	7
CC(CC(=O)Nc1ccc2c(c1)c(=O)n(C)n2Cc1ccc(Cl)cc1)C(F)(F)F (configuration not stated)	143*	.	11	.	.
C[C@@H]1CCC[C@@]2(O[C@H](CCO)C[C@H](O)[C@H]2O)O1	4	3	9	1	-2
CN(CC(=O)Nc1ccccc1Cl)C(=O)c1ccc(-c2cccc(C(F)(F)F)c2)o1	-1	-1	4	0	-3
Nc1c(Cl)ncnc1N/N=C/c1ccc(O)cc1	2	0	42*	-1	-2
N#Cc1nc(-c2cccs2)oc1NCc1ccccc1Cl	158*	-4	25	0	74
CS(=O)(=O)C1=NN2C(=N)/C(=C\c3ccc(OC(=O)c4ccco4)cc3)C(=O)N=C2S1	5	2	16	-1	76
Nc1c(C(=O)OCC2CCCO2)c2nc3ccccc3nc2n1C1CCCCC1 (configuration not stated)	14	-21	8	0	2
O=c1[nH]ncc(N/N=C\c2cccs2)c1Cl	-4	-3	36*	0	-3
O=C(O)CCc1nn2c3ccccc3n(CC(=O)O)c2nc1=O	24	-8	19	-4	7
N#CCOC(=O)/C=C/c1ccc2c(c1)OCO2	13	14	38*	0	.
COc1cc2c(ccc3cc(OC)c(OC)c(O)c32)cc1O	6	-1	-1	2	-8
COc1cc(/C=N/NC(=O)c2nc(-c3ccccc3)n(-c3ccccc3)n2)ccc1O	-1	12	30	2	-3
COc1ccc(/C=N/N2C(=N)SCC2=O)cc1	0	1	49*	3	22
O=c1oc2c(CN3CCCCC3)c(O)ccc2c2c1CCCC2	+	-4	24	1	4
O=c1[nH]c(=S)n(Cc2ccc(F)cc2)c(O)c1C=NCc1cccnc1	-3	-10	35*	1	12
N#C/C(=C/Nc1ccccc1C(=O)O)C(N)=O	-5	0	68*	1	10
COc1ccc(/C=N/NC2=NS(=O)(=O)c3ccccc32)cc1	0	-3	44*	-5	1
Cc1[nH]nc2c1C(c1ccc(N(C)C)cc1)C1=C(CC(C)(C)CC1=O)N2 (configuration not stated)	-1	-1	0	3	0
O=c1cc(-c2ccccc2)c2ccc(O)cc2o1	18	-8	10	-2	3
O=C(N/N=C\c1ccc(S(=O)(=O)O)o1)c1ccc2c(c1)OCO2	1	1	41*	-3	-3
COc1ccc2cc(C(=O)/C=C/c3cc(OC)c(OC)c(OC)c3)ccc2c1	1	-15	16	2	96
COc1cc2c(cc1OC)CC(C(=O)NCc1ccccc1)NC2 (configuration not stated)	3	-12	-7	1	-13
CCOC(=O)c1c(-c2ccccc2)oc2ccc(OCC(=O)O)cc12	161*	-8	-1	1	-12
O=C(NCC1CCCO1)c1ccc2c(c1)N(Cc1ccc(F)cc1)CCS2 (configuration not stated)	119*	-5	10	-2	-5
O=C(Nc1ccccc1C(=O)NC1CCCCC1)c1ccco1	1	5	-4	-2	-1
CNc1ccc(-c2ccccc2OC)cn1	114*	.	22	.	.
CCc1cccc(NC(=O)C2CCN(c3ncnc4sc(C)c(C)c34)CC2)c1	3	-12	-3	2	38
O=C(O)c1ccc2nc(-c3ccccc3)sc2c1	3	2	4	3	0

Screening data as filed in PubChem BioAssay.
